Hits are enriched below; roughly 0.21% of the tested compounds scored in any of these assays.
Bcl-2 Bim block: human Bim-Bcl-2 interaction inhibition | inhibition, % at 10 µM | P10415 | actives 0.06% (n = 190,000) | Bead-based flow cytometry, Bim peptide-Bcl-2 binding; in the data active = inhibition above about 40%;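 note: 0% = no compound wells with probe peptide and 100% = reference peptide inhibitor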
Bim-Bcl-W: disrupts Bim peptide binding to human Bcl-W. Q92843. bead-based flow cytometry. inhibition, % at 10 µM. actives 0.02% (n = 190,000);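 note: 0% = bound tracer without compound and 100% = peptide blocker; higher means less fluorescent Bim peptide bound to Bcl-W beads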
Furin inh: human furin inhibition; purified furin, fluorogenic substrate cleavage; actives 0.061% (n = 220,000); inhibition, % at 20 µM or 30 µM; P09958; in the data active = inhibition above about 25%
Bcl-XL Bim block: inhibitors of Bim-Bcl-XL interaction, human; inhibition, % at 10 µM; actives 0.04% (n = 190,000); Bim peptide-Bcl-XL binding, bead flow cytometry, fluorescence
Bfl-1 Bim block: disrupts Bim binding to human Bfl-1. Q16548. Bead-based flow cytometry, Bim-Bfl-1 binding inhibition. inhibition, % at 10 µM. actives 0.12% (n = 190,000);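 note: 0% = wells without compound plus tracer and 100% = blocker peptide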
Target sequence (Q16548 whole entry, looked up): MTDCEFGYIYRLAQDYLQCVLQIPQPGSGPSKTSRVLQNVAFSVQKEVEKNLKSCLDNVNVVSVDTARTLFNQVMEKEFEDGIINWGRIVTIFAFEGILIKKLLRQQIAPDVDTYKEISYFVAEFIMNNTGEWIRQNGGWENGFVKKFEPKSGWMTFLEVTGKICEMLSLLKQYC
Bim-Bcl-B: human Bim-Bcl-B interaction inhibition; AID 951; inhibition, % at 10 µM; bead-based flow cytometry, Bim peptide-Bcl-B binding; actives 0.073% (n = 190,000);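 note: 0% = tracer peptide without compound and 100% = reference inhibitor peptide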
Bim-BclXL dose: confirmation of regulators of human Bim-Bcl-XL interaction. 40 tested, under 10 active. shares compounds with Bfl-1 Bim block. inhibition of binding at 100 µM. bead-based flow cytometry, Bim-Bcl-XL binding. AID 2084; call rule not given here
* = called active by the depositor; · = no result given. Cut-off read from the data, not from the text of the source, unless noted: active = inhibition above about 40%.

SMILES	Bcl-2 Bim block	Bim-Bcl-W	Furin inh	Bcl-XL Bim block	Bfl-1 Bim block	Bim-Bcl-B	Bim-BclXL dose
CC(=O)Nc1ccc(-n2cc(-c3ccccc3)[nH]c2=S)cc1	-1	-1	-29	-5	27	-37	-10
CCn1ccnc1[C@@H]1C[C@H]2CN(c3ccccc3OC)C(=O)[C@]23CCCN13	-3	-5	-14	-5	-4	-4	·
O=C1C(Cl)=C(N2CCN(c3ccccc3[N+](=O)[O-])CC2)C(=O)c2ccccc21	15	27	-10	1	68*	-17	4.3
COc1ccc(/C=N/n2cc(-c3ccc(OC)cc3)nc2N)cc1	3	8	-19	-2	-5	0	·
O=C(Nc1ccc(N2CCOCC2)cc1)c1ccc2nc(-c3ccco3)c(-c3ccco3)nc2c1	3	4	-8	1	11	0	·
CSc1nnc2c3cc(C)ccc3n(Cc3ccccc3)c2n1	48*	18	-10	14	20	39	·
CCOC(=O)Cc1cc(=O)[nH]c(Nc2nc3ccccc3o2)n1	-3	-1	-21	-1	-6	-3	·
Oc1ccc(NCc2ccccc2OCc2ccccc2)cc1	11	16	7	1	34	-10	-0.78
O=C(NCc1ccccc1)c1ccc2nc(-c3ccco3)c(-c3ccco3)nc2c1	17	19	-4	7	43*	5	15
O=[N+]([O-])c1c(NCCCO)cc(Sc2nc3ccccc3s2)c2nonc12	8	8	-18	1	61*	3	-1
Cc1nnsc1Sc1ccccc1C(=O)O	-4	-1	-21	-1	-2	-1	·
Cc1nnc(Sc2cc(NCCO)c([N+](=O)[O-])c3nonc23)s1	12	14	-12	3	55*	0	8.4
COc1ccc(-c2cc(C(=O)NCc3cccnc3)no2)cc1OC	-4	4	-4	1	-8	-5	·
COc1ccc(S(=O)(=O)Nc2cc(C)c(O)cc2C(C)C)cc1	-2	-1	-11	1	3	-1	·
COc1ccc(N2C(=O)C(Cl)=C(NC3C(=O)N(c4ccccc4)N(C)C3C)C2=O)cc1 (centres undefined)	·	·	·	·	·	·	-3.9
COc1ccc(OCC(=O)Nc2cccc3ncccc23)cc1	4	2	-17	2	0	5	·
COc1ccc(N2C(=O)C(Cl)=C(Oc3cccc(OC)c3)C2=O)cc1	2	0	-26	-8	43*	-39	-8.2
